Experimental findings from PubChem BioAssay (NCATS) are described below.

“And” between values parts separate entries of the source, which are not always exact repeats. Identical values can stand only once. Results filed as inconclusive are left out. Some compounds were tested as several samples or in several runs, with calls that do not always agree. The source made the active and inactive calls. Calls come from the whole dose curve; as a rule, active = well fitted inhibition curve with a large enough effect; inconclusive = small, poorly fitted or top-dose-only effect; inactive = no such curve, though single readings can be large or run the other way.
% is set by controls: 0 for no effect and ±100 for the full control effect; potency is the fitted concentration of half-maximal effect.

Sequence of Cytochrome P450 2C9 (Homo sapiens) (P11712 whole entry, looked up): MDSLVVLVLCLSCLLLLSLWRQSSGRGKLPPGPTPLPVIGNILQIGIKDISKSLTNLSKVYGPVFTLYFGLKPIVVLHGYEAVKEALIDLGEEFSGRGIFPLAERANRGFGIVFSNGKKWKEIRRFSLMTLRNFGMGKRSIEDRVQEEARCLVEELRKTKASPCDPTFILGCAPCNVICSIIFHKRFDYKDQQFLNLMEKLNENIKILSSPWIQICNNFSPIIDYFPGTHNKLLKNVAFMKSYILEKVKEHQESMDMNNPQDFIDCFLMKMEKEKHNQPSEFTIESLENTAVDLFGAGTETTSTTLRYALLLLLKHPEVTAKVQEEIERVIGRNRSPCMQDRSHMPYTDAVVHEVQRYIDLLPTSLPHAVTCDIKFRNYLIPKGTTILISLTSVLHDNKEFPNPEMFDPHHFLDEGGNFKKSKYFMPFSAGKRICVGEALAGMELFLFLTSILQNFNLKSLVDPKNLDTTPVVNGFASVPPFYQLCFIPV

This assay has as its target Cytochrome P450 2C9 (Homo sapiens) (UniProt P11712). Put plainly: qHTS Assay for Inhibitors and Substrates of Cytochrome P450 2C9 (AID 883). Note: nearly all actives have a fitted effect of over 60% in size. Particulars: recombinant CYP2C9, luciferin-H luminescence, 60 min; series mostly up to 57.1 µM; activity change, negative = inhibition: at the top concentration. The procedure: NIH Molecular Libraries Screening Centers Network [MLSCN] NIH Chemical Genomics Center [NCGC] MLSCN Grant: None NCGC Assay Overview: The P450 gene superfamily is involved in the metabolism and clearance of xenobiotics. This assay used human CYP2C9 to measure the hydroxylation of deoxyluciferin (Luciferin-H; P450 Glo-Buffer) to luciferin. The luciferin is then measured by luminescence after the addition of a luciferase detection reagent. Luciferin-H concentration in the assay was equal to its Michaelis constant KM for CYP2C9. Inhibitors and some substrates limit the production of luciferin, and decrease measured luminescence.
NCGC Assay Protocol Summary: Two uL of enzyme and substrate mix (final concentrations: 10nM CYP2C9, 100uM Luciferin-H, 25mM KPO4) were dispensed into a white, solid bottom 1536-well microtiter plate. 23nL of compound was transferred by a pin tool. The plate was incubated at 37C for 10 min. Two uL of an NADPH regeneration solution (Promega supplied reagent) was dispensed and the reaction was allowed to continue for 60 min at 37C. Then the reaction was stopped by reconstituted P450 Glo-Buffer. After another 20 min of incubation the plate was read on the ViewLux (Perkin Elmer) at 60 sec exposure and 2x2 binning. This protocol was carried out with Promega-Glo reagents and further information can be found at http://www.promega.com/tbs/tb325/tb325.pdf. Data were normalized to the to AC100 inhibition (57uM sulphaphenazole). Keywords: P450, CYP2C9, Luciferase, MLSMR, MLSCN, NIH Roadmap, qHTS, NCGC
In general terms: Quantitative high-throughput screening tests each substance at several concentrations.
On to `O=C(Nc1ccccc1)c1cc([N+](=O)[O-])ccc1Cl`, for which the Potency entry is “inactive and 6.31 µM (active)”.
Same read-out and setting: to `CN=c1nc(-c2ccccc2)n(-c2ccccc2)s1` belongs 2 µM (active); to `COC(=O)c1c(C)[nH]c(C)c1C(=O)c1ccccc1Cc1ccccc1`, 2.51 µM (active).
Same read-out and setting: the result for `O=C(O)c1cc([N+](=O)[O-])ccc1NCCCc1ccccc1` reads 7.94 µM (active) and 501 nM (active); that for `N#C/C(=C\c1ccc(O)c(O)c1)C(=O)NCc1ccccc1`, “inactive”; that for `Cc1nc2sccn2c(=O)c1CCN1CCC(=C(c2ccccc2)c2ccc(F)cc2)CC1`, 31.6 µM (active).
As to `CCCCN1CCC(n2c(=O)[nH]c3ccccc32)CC1`, the “activity change, negative = inhibition” value was 51.3% (inactive).
Same read-out and setting: to `Oc1ccccc1O` belongs 17.6% (inactive).
Regarding `O=C1C(SCCO)=C(SCCO)C(=O)c2ccccc21`, the Potency is 12.6 µM (active) and 5.01 µM (active).
As to `C[C@@H](NC(=O)/C(C#N)=C/c1ccc(O)c(O)c1)c1ccccc1`, the “activity change, negative = inhibition” value is 11.9% (inactive).
The same measure, in the same setting: to `O=c1[nH]c2cc([N+](=O)[O-])c([N+](=O)[O-])cc2[nH]c1=O` belongs -5.31% (inactive).
Turning to `C=C[C@H]1CN2CC[C@@H]1C[C@@H]2[C@@H](O)c1ccnc2ccc(OC)cc12`, the outcome was inactive.
The same measure, in the same setting: the result for `CNCC[C@H](Oc1ccc(C(F)(F)F)cc1)c1ccccc1` reads “inactive”.
Regarding `Cn1cc(C2=C(c3ccc(Cl)cc3Cl)C(=O)NC2=O)c2ccccc21`, the Potency was 10 µM (active).
For the molecule `N=c1ccn2c(n1)O[C@H]1[C@H](O)[C@@H](CO)O[C@H]12`, the “activity change, negative = inhibition” value was -12% (inactive).
Consider `CCCSc1ccc2nc(NC(=O)OC)[nH]c2c1`, for which the outcome was inactive.
Take `Cc1ccc(O)c(N=Nc2ccccc2)n1`: the Potency was 12.6 µM (active) and inactive.
The same measure, in the same setting: to `c1cnc2c(c1)ccc1cccnc12` belongs “inactive”; to `O=C(c1cc(O)c(O)c([N+](=O)[O-])c1)c1ccccc1F`, 1.26 µM (active); to `N.N.O=C(O)C1(C(=O)O)CCC1.[Pt]`, 3.98 µM (active).
On to `O=C(O)c1cc(=O)c2c(Cl)cc(Cl)cc2[nH]1`, for which the “activity change, negative = inhibition” value is 48.1% (inactive).
The same measure, in the same setting: to `C=C[C@@H]1CN2CC[C@@H]1C[C@H]2[C@H](O)c1ccnc2ccc(OC)cc12` belongs -17.4% (inactive).
Same read-out and setting: to `N[C@H](CCCP(=O)(O)O)C(=O)O` belongs 11.4% (inactive).
On the same count and under the same terms, to `COc1ccccc1N1CCN(CCN(C(=O)c2ccc(I)cc2)c2ccccn2)CC1` belongs -2.77% (inactive).
